Assay outcomes from PubChem.
An excerpt weighted towards active compounds, which were near 4% of everything screened.
GDH-TPI counter: GDH-TPI coupled enzyme inhibition counter-screen | GDH-TPI coupled enzyme counterscreen, NADH absorbance | inhibition, % at 4.8 µM | actives 1.2% (n = 360,000) | AID 588335; in the data active = inhibition above about 30%;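 also: 0% = DMSO wells and 100% = wells lacking the enzyme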
Mtb betalactam: beta-lactam sensitization of Mtb H37Rv; actives 0.27% (n = 330,000); M. tuberculosis H37Rv growth with meropenem, percent inhibition; AID 434955; inhibition, % at 25 µM; call rule not given here;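 also: growth measured after seven days incubation then overnight dye step; 0% = bacteria only wells and 100% = bacteria with antibiotic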
UGM FP inh: Mtb UDP-galactopyranose mutase inhibition | P9WIQ1 | purified UGM, fluorescence polarization probe displacement | inhibition, % at 10 µM | actives 0.06% (n = 320,000) | AID 504406; in the data active = inhibition above about 10%, passing the limit was not always enough
Target sequence (P9WIQ1 whole entry, looked up): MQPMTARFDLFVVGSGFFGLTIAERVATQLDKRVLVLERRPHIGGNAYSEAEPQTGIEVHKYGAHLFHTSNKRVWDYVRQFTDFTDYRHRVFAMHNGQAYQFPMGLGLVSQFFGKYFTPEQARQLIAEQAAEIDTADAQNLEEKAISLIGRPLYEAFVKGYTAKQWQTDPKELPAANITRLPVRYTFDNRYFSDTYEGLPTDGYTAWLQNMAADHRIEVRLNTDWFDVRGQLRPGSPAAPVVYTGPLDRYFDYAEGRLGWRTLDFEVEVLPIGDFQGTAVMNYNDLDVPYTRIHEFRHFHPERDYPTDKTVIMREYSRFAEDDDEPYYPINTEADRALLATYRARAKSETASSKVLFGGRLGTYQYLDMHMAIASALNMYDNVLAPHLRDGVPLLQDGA
Rv3671c inh: inhibits the M. tuberculosis serine protease Rv3671c; P9WHR9; inhibition, % at 5.96 µM; actives 0.048% (n = 320,000); AID 2606; in the data active = inhibition above about 38%;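 also: extracellular domain of Rv3671c used as enzyme; 0% = enzyme with DMSO and 100% = no enzyme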
RecA splice inh: Mtb RecA intein splicing inhibition; P9WHJ3; inhibition, % (no concentration beside the values); cell-free RecA intein splicing, fluorescence; actives 0.75% (n = 290,000); in the data active = inhibition above about 30%;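 also: 0% = vehicle wells and 100% = reference inhibitor control wells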
FBA Mtb inh: inhibits M. tuberculosis FBA enzyme | inhibition, % at 1 µM | P9WQA3 | AID 588726 | purified M. tuberculosis FBA, fluorescence read-out | actives 2.3% (n = 360,000); in the data active = inhibition above about 27%;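 also: 0% = vehicle and 100% = reference inhibitor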
* hit, by the source's call; i = inactive; · = not tested or not shown; + = active, no number.

SMILES	GDH-TPI counter	Mtb betalactam	UGM FP inh	Rv3671c inh	RecA splice inh	FBA Mtb inh
Cc1nccn1-c1c([N+](=O)[O-])c(=O)n(C)c2ccccc12	6	5	2	8	45*	1
O=C(CCc1ccncc1)N1CCCC(Nc2ccc(F)c(F)c2)C1 (stereo unspecified)	-7	-12	-1	0	-4	0
COc1ccc(CCNC(=O)COC(=O)c2cc(Cl)nc(Cl)c2)cc1	8	4	2	3	·	4
CCOc1ccc(CCNC(=O)COC(=O)c2sccc2C)cc1OCC	1	-14	1	-15	4	2
CCOC(=O)CNC(=O)N(CCOC)CC1CCCN(C2Cc3ccccc3C2)C1 (stereo unspecified)	-8	5	0	-1	3	+
Cc1cc(N(CCCl)CCCl)ccc1C=NNC(=O)Cc1cc(=O)oc2cc(O)ccc12	59*	·	·	·	·	169*
CCCC(=O)Nc1cc(C)cn(Cc2c(F)cccc2Cl)c1=O	10	-1	3	1	-2	2
O=C(Cn1nnc(-c2ccccc2F)n1)Nc1ccc2c(c1)OCCO2	0	3	1	8	0	1
COc1ccccc1C(=O)NCCC(=O)NC1CCC(C)CC1 (stereo unspecified)	4	4	-3	2	·	-1
COc1ccc(/C=N/NC(=O)c2cccc(C(=O)N/N=C/c3ccc(OC)cc3)n2)cc1	14	8	-1	-34	-3	0
COc1ccc2cc(-c3ccccc3)c(=O)oc2c1	30	-5	0	4	-4	+
COc1ccc(-c2cc3nc(-c4ccccc4)cc(N4CCC5(CC4)OCCO5)n3n2)cc1	14	7	1	-27	-1	28*
O=C(CC1SC(=O)NC1=O)Oc1ccc(/C=N/NC(=O)c2ccccc2O)cc1 (stereo unspecified)	42*	·	2	2	5	3
C/C(=N\NC(=O)c1ccncc1)c1cc2ccccc2o1	17	98	-3	1	-2	4
CCN=c1scc(-c2ccco2)n1/N=C/c1ccc(O)cc1	15	14	2	8	9	0
COC(=O)c1cc(Br)ccc1-c1ccc(/C=N/n2nnnc2N)o1	44*	-9	-1	-4	1	3
CCC1=[N+](CC(=O)c2ccc(C)cc2)CCn2c(C)ccc21	23	5	2	-4	1	6
CCOC(=O)C1CCN(C(=O)Nc2ccc3oc(C)nc3c2)CC1	-13	5	-1	-8	-1	-3
CCOC(=O)C1CCCN(C(=O)c2cccc(Cl)c2)CC1 (stereo unspecified)	4	·	·	·	·	-2
COc1ccc(C(=O)OC(C)CN2CCOCC2)cc1 (stereo unspecified)	-11	3	3	-1	0	1
CCN(CC(=O)NCc1ccc(F)cc1)C(=O)C1CCN(S(=O)(=O)c2ccc(C(C)C)cc2)CC1	-4	·	·	·	·	0
CN(C)c1oc(-c2cccs2)nc1C#N	30	-3	0	8	-5	+
Cc1ccc2c(C)c3ccc4ccccc4c3c[n+]2c1	11	·	·	·	·	+
O=C(COc1ccccc1)Nc1cccc(-c2cn3cccnc3n2)c1	2	-17	-2	8	2	+
COc1ccc(CN(C)C(C)C(=O)Nc2ccc(S(=O)(=O)N3CCCCC3)cc2)c(OC)c1 (stereo unspecified)	2	-6	1	6	·	3
SMILES	GDH-TPI counter	Mtb betalactam	UGM FP inh	Rv3671c inh	RecA splice inh	FBA Mtb inh
CCOc1ccc(S(=O)(=O)N2CCC(C(=O)OC(C)C(=O)NC3CCCCC3C)CC2)cc1 (stereo unspecified)	-8	-9	-2	1	·	0
COC(=O)Cc1c(C)c2ccc(OC(=O)c3ccco3)cc2oc1=O	17	57	-1	0	0	+
COc1ccc(/C=C2\SC(=Nc3ccccc3OC)NC2=O)cc1	50*	9	2	-16	6	-2
CC(=O)Nc1cccc2c1Cc1cc([N+](=O)[O-])ccc1-2	40*	·	·	·	·	1
CCn1cc(/C=C(\NC(=O)c2ccc(C)cc2)C(=O)NCCCN2CCOCC2)c2ccccc21	41*	·	·	·	2	1
CCOc1ccc(-n2c([S-])c(C(=O)Nc3ccc(S(=O)(=O)N4CCOCC4)cc3)[n+]3cc(C(N)=O)ccc23)cc1	39*	-7	-2	-20	0	10
COC(=O)C(C)Oc1ccc2cc(-c3ccccc3)c(=O)oc2c1 (stereo unspecified)	17	100	-1	2	-6	+
COc1ccc2cc3c(N)nn(C(=O)c4ccc(F)cc4)c3nc2c1	41*	1	0	-21	-1	1
COCCN(C(=O)CSc1cc(C)c2ccccc2n1)c1c(N)n(CC(C)C)c(=O)[nH]c1=O	12	6	3	0	·	3
COc1ccc2cc(C(=O)C3CCCN(C(=O)c4ccnn4C)C3)ccc2c1 (stereo unspecified)	9	2	-1	-4	1	155*
CCOC(=O)c1nn(-c2ccc3c(c2)CCN3C(C)=O)cc1O	26	-4	1	-17	0	+
COc1cccc2cc(-c3ccccc3)c(=O)oc12	-1	1	1	-12	0	3
CC(C)=CCC/C(C)=C/CNC(=O)CC1C[C@H](C(=O)N(C(C)C)C(C)C)[C@@]2(C)c3[nH]c4ccccc4c3CCN2C1=O (stereo partly specified)	9	2	2	1	·	3
COC(=O)C1=C(O)/C(=C/c2ccc(OCC(=O)Nc3ccc(OC)cc3)cc2)N=C1C	34*	·	·	·	·	0
Cc1cccc(NC(=O)CNC(=O)COc2ccc(C(=O)c3ccc(F)cc3)cc2)c1C	3	0	1	-11	-4	1
CSc1nc(O)c(Nc2cccc(Cl)c2)c(=O)[nH]1	6	-3	1	1	76*	4
Cn1c2ccccc2c(=O)c2ccc(C#CC3(O)CCCCC3)cc21	12	96	3	-34	i	171*
N#CC1=C(N)C(C#N)(C#N)C(c2cccnc2)C2CC(c3ccccc3)CC=C12 (stereo unspecified)	0	27	3	-13	17	0
Cc1c(O)c(CN2CCCC2)cc2c3c(c(=O)oc12)CCC3	15	-10	2	5	-393	198*
O=C(N/N=C/c1ccc(-c2cccc(C(F)(F)F)c2)o1)c1cccc(F)c1	44*	92	0	-19	-61	3
O=C(COC(=O)c1ccccc1-n1cnnn1)c1ccc(F)c(F)c1	1	0	-1	-3	1	0
COc1cc2cc(C(=O)Nc3ccc4c(c3)OCCO4)[nH]c2cc1OC	36*	14	1	7	7	2
Cc1nnc(NC(=O)c2oc3ccccc3c2C)s1	3	-8	-1	4	1	0
COc1cc(NC(=O)COc2ccccc2Cl)ccc1NC(=O)c1cccs1	12	-5	0	-11	-1	-1
COc1ccccc1C(=O)Nc1cccc2cccnc12	15	71	4	-24	·	-1
CC(=O)/C=N/Nc1ccccc1	36*	11	0	0	0	2
N#C/C(=C\c1ccc(O)cc1)C(=O)N1CCCC1	16	-6	0	1	0	0
